Screening results: PubChem, National Center for Advancing Translational Sciences (NCATS)
Shown are actives, neighbours in structure and some others; about 3.8% of the full set was active somewhere.
OvCa metastasis – blocks SKOV3ip1 adhesion and invasion in omental model. SKOV3ip1-GFP adhesion/invasion on 3D omental model, fluorescence. Potency, µM (series often up to 45.8 µM), for inactives: at the top dose activity change, negative = inhibition, usual class: inhibitors. 46,000 tested, 0.1% active;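 note: potency is the fitted concentration of half-maximal effect; plate controls were DMSO wells for no effect and tomatine positive control wells for full effect; nearly all actives have a fitted effect of over 65% in size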
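Adhesion/invasion was scored as fixed GFP-labeled SKOV3ip1 cell counts (488/509 nm), normalized to DMSO and tomatine controls. Cancer cells in serum-free medium, with four compound doses (0.36-46 umol/L), sat 2 hr at RT then 16 hr at 37 C on a 48 hr fibroblast/mesothelial/ECM culture.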
B2AR arrestin ag – beta-arrestin recruitment by human beta2-adrenergic receptor ligands; P07550; HTLA Tango cells, beta-arrestin recruitment, luciferase luminescence, 18 h; Potency, µM (doses to about 46.1 µM), actives largely listed as activators; 44,000 tested, under 10 active; AID 1347077;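 note: potency is the fitted concentration of half-maximal effect; 0% = DMSO and full agonism = EC100 isoproterenol or metaproterenol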
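First, Tango cells carrying beta2-AR and beta-arrestin fusions received compound up to 46 microM. After 18 hr at 37 degrees C, luciferase substrate was added for 15 minutes, then luminescence gave %Activity for curve fitting.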
DRV1 agonist – GPR32 (DRV1) agonism, beta-arrestin recruitment. CHO-K1 GPR32 beta-arrestin PathHunter luminescence, 90 min; zero percent set by DMSO-only wells. activation, % at 76.9 µM. 48,000 tested, 2.5% active;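 active = activation of at least 60% and not above a set upper limit, about 1 call in 100 departs from these limits; inconclusive = activation of 40% to 60%, or above that upper limit; inactive = activation under 40%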; note: 0% is about no effect
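Luminescent readout of beta-Gal complementation quantifies ligand-induced beta-arrestin association with GPR32 in CHO-K1 cells; 90 min compound incubation at 37 °C, detection 1 h at room temperature.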
TSG101-PTAP inh – inhibitors of HIV-1 PTAP binding to human TSG101, validation | AID 1347069 | Potency, µM (series often up to 115 µM), most hits filed as inhibitors | Fluorescence polarization, FITC-PTAP peptide/Tsg101, 20 min | 44,000 tested, under 10 active | Q99816; note: potency is the fitted concentration of half-maximal effect; 0% is about no effect
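qHTS FP binding, 20 min r.t.: 10 uM Tsg101 domain + 50 nM FITC-PTAP peptide, pH 7.5 HEPES buffer with TCEP and EDTA.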
NTMT1 inhibitor – blocks human N-terminal methyltransferase 1 activity; Potency, µM (series often up to 114 µM), without a hit: top-dose activity change, negative = inhibition, hits mostly inhibitors; 59,000 tested, 2.5% active; Q9BV86; AID 1645870; NTMT1 MTase-Glo SAH luminescence, purified enzyme;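 note: potency is the fitted concentration of half-maximal effect; plate controls were DMSO vehicle for no effect and no enzyme for full effect; nearly all actives have a fitted effect of over 65% in size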
Target sequence (Q9BV86 whole entry, looked up): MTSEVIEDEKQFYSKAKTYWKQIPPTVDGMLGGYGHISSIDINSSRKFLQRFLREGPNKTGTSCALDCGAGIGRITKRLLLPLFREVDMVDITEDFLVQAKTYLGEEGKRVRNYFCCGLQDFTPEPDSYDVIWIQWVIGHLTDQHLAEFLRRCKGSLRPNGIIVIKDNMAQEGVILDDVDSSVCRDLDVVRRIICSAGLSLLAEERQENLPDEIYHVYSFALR
GALK inh – inhibits human galactokinase. 44,000 tested, under 10 active. P51570. Potency, µM (highest dose often 57.5 µM), inactives show at the top dose activity, negative = inhibition, most hits filed as inhibitors. recombinant GALK, Kinase-Glo ATP luminescence, 1 h. AID 1347072;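 note: plate controls were full GALK reaction for no effect and reaction lacking GALK for full effect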
Target sequence (P51570 whole entry, looked up): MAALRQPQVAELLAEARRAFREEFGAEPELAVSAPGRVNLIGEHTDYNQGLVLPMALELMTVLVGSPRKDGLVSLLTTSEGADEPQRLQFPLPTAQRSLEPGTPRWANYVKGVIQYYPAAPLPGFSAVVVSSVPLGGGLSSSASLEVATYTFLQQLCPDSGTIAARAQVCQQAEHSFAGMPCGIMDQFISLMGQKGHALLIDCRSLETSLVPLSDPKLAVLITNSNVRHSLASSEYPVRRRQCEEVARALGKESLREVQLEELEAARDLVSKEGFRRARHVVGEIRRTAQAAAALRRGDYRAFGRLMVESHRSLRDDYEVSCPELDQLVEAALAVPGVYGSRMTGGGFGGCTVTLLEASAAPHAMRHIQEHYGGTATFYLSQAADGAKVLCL
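5 nM GALK; 35 uM ATP; 100 uM D-galactose; 20 mM HEPES pH 8.0, 5 mM MgCl2, 60 mM NaCl, 1 mM DTT, 0.01% BSA; 1 h RT; Kinase-Glo Plus luminescence.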
* marks the source's active call; other numbers are inactive results; i = inactive; ? = inconclusive; nt = no result shown; ! = repeats disagree; [ ] = dose if it differs, or a comment. Unless noted, calls come from the whole dose curve; as a rule, active = well fitted curve in the direction sought with a large enough effect; inconclusive = small, poorly fitted or top-dose-only effect, or another doubt; inactive = no such curve, though single readings can be large; an effect the other way counts as inactive or inconclusive.

SMILES | OvCa metastasis | B2AR arrestin ag | DRV1 agonist | TSG101-PTAP inh | NTMT1 inhibitor | GALK inh
O=C(CSc1nc(-c2ccccc2)cn1-c1ccccc1)Nc1ccccc1 | 10.5% | i | -27.8 | i | ? | 2.9%
O=c1cc[nH]c(=O)[nH]1 | nt | nt | 44.7 | nt | 18.6%[57.5 µM] | nt
O=C(Cc1ccccc1)Nc1sc2c(c1C(=O)Nc1ccccc1Cl)CCCC2 | -32.0% | i | 17.4 | i | 89.1µM* | -1.9%
CNC[C@H](O)c1cccc(O)c1 | 0.3% | nt | -4.6 | nt | ? | nt
Cc1cc(F)ccc1NC(=O)CCS(=O)(=O)c1ccc2c(c1)CC(C)N2C(=O)C1CC1 (stereo unspecified) | 0.7% | i | 9.2 | i | nt | 1.0%
O=C(NC1CCCC1)c1cc(Nc2cccc(C(F)(F)F)c2)nc2ccccc12 | -6.4% | i | 96.3* | i | 6.5% | -0.1%
COC(=O)c1cc(NC(=O)c2sc3ncn(Cc4cccc(F)c4)c(=O)c3c2C)cc(C(=O)OC)c1 | 8.4% | i | 6.1 | i | 20.3% | -4.1%
CCOC(=O)c1cc(-c2ccc(OC)c(S(=O)(=O)NCc3ccccc3Cl)c2)on1 | ? | i | -15.8 | i | -2.1% | -2.8%
COc1cc(C(C)=O)ccc1OCCCN1CCC(c2noc3cc(F)ccc23)CC1 | 11.3% | nt | 70.9* | nt | ? | nt
CCCCn1c(NCc2ccc(OC)cc2O)nc2ccccc21 | 10.3% | i | 70.1* | i | ? | 2.9%
CCOC(=O)c1ccc(NC2(c3ccccc3)C(=O)c3ccccc3C2=O)cc1 | 1.2% | i | -13.0 | i | 10.9% | 2.2%
Cn1c(=O)[nH]c(=O)c2c1nc(NCCO)n2CC(O)COc1ccccc1 (stereo unspecified) | 2.3% | i | 26.8 | i | nt | -24.0%
Cc1ccc(-n2ncc3c(N4CCN(CCO)CC4)ncnc32)cc1Cl | 1.7% | i | 65.1* | i | ? | -0.3%
Cc1ccc(Cl)cc1N1CCN(C(=O)c2cnn(C(C)(C)C)c2C2CCN(C(=O)OC(C)(C)C)CC2)CC1 | -4.4% | i | -8.5 | i | -7.5% | 0.9%
O=C(COc1ccccc1[N+](=O)[O-])Nc1cccc(-c2nc3ccccc3s2)c1 | 0.1% | ? | 83.7* | i | 10.6% | 0.5%
COCCCNC(=O)c1ccc2nc(CCc3ccccc3)oc2c1 | 0.2% | i | -17.9 | i | -0.3% | 0.2%
Oc1cccc(Nc2ncnc3sc4c(c23)CCCC4)c1 | 3.7% | i | 66.2* | i | 9.2% | ?
C[C@@H]1CN(CC(=O)N2CC(C)(C)c3ncc(Cc4ccc(F)cc4)cc32)[C@@H](CN2CCOC[C@H]2C)CN1 | nt | nt | nt | nt | 79.4µM*! | nt
CCN(CC)c1ccc(NC(=O)c2sc3ccccc3c2Cl)cc1 | -2.8% | i | -17.3 | i | -7.6% | -0.4%
COc1ccc(OC)c(CNS(=O)(=O)c2ccc(-c3coc(C)n3)cc2)c1 | -1.8% | i | 16.5 | i | -0.2% | 5.4%
O=C(O)COc1ccccc1C1Nc2ccccc2-c2nnc(SCc3ccc(Cl)cc3)nc2O1 (stereo unspecified) | -9.6% | i | 107.9* | i | -3.3% | -1.5%
CCOc1ccccc1N1CC(c2nc3ccccc3n2CCOc2ccc(OC)cc2)CC1=O (stereo unspecified) | -12.9% | i | 79.6* | i | 3.7% | -1.6%
O[C@@H](CNC[C@H](O)[C@H]1CCc2cc(F)ccc2O1)[C@@H]1CCc2cc(F)ccc2O1 | -6.1% | nt | 62.4* | nt | -8.0%[57.5 µM] | nt
CC(=O)N1CCc2c(sc3c2c(=O)n(-c2ccccc2Cl)c(=O)n3Cc2cccc(C)c2)C1 | 4.6% | i | 4.9 | i | 6.9% | -5.1%
COc1cccc(C(C(=O)NCc2ccccc2)N(C(=O)Cn2nnc3ccccc32)c2cccc(C(C)=O)c2)c1 (stereo unspecified) | -2.6% | i | -18.6 | i | -24.3% | -2.4%
SMILES | OvCa metastasis | B2AR arrestin ag | DRV1 agonist | TSG101-PTAP inh | NTMT1 inhibitor | GALK inh
Cc1ccc(-c2nc3scc(CCNS(=O)(=O)c4ccc(F)c(C)c4)n3n2)cc1 | i | i | 20.1 | i | 4.8% | -2.0%
CC(C)CCNc1ncnc2c1cnn2-c1cccc(Cl)c1 | ? | i | 91.6* | i | ? | 1.5%
COc1cccc(CN2C(=O)c3ccccc3Sc3ccc(C(=O)NCCc4ccc(C)cc4)cc32)c1 | i | i | -12.4 | i | -0.3% | 8.4%
O=S(=O)(NCCc1csc(-c2cccc(F)c2)n1)c1cc(F)ccc1F | -24.0% | i | 24.6 | i | 11.1% | 0.1%
O=C(NCCCN1CCN(c2ccc(F)cc2)CC1)c1cc2c(s1)-c1ccccc1OC2 | i | i | 80.4* | i | -0.6% | 4.4%
COc1ccccc1N(CC(=O)NCCSCc1cccc(Cl)c1)S(C)(=O)=O | -14.1% | i | 87.7* | i | -1.6% | 3.6%
COC(=O)c1ccccc1NC(=O)c1ccc2c(c1)CCN2S(=O)(=O)c1ccc(C)cc1 | 4.5% | i | -3.8 | i | 11.1% | 1.0%
Cc1ccc(OCC(=O)Nc2c(Cl)ccc3nsnc23)cc1C | i | i | 84.5* | i | 12.9% | 0.0%
O=C(NC1CC(=O)N(c2ccc(Cl)cc2)C1)C1CCCCC1 (stereo unspecified) | 8.1% | i | -11.3 | i | 8.5% | -1.6%
COc1cc(NC(=O)c2nnn(Cc3ccc(F)cc3)c2N)cc(OC)c1 | i | i | 79.4* | i | 8.8% | -0.2%
N#C/C(=C\c1ccc(-c2ccccc2C(=O)O)o1)c1nc2ccccc2[nH]1 | -16.4% | i | -1.8 | i | 11.8% | -4.8%
Cc1cccc(CNc2ncnc3ccc(-c4ccoc4)cc23)c1 | nt | nt | nt | nt | 8.1% | nt
CC1=CC(=O)c2ccccc2C1=O | ? | nt | 62.4* | nt | ? | nt
CCOC(=O)CCC(=O)Nc1nnc2n1CCS2 | 22.6% | i | -21.7 | i | -7.2% | 1.8%
CCOC(=O)c1cccc(NC(=O)CN2C(=O)c3ccccc3Sc3ncccc32)c1 | 28.6% | i | 72.0* | i | -2.4% | 3.3%
CCOC(=O)c1ccc(NC(=O)c2cnc(N3CCCC3)nc2C)cc1 | 1.6% | i | 96.4* | i | 8.3% | -3.1%
COc1ccc(NS(=O)(=O)c2ccc3[nH]c4c(c3c2)CCCCCC4)cc1 | -7.7% | i | 74.5* | i | ? | -9.6%
COc1cccc(CNCCSc2nnnn2C)c1OCc1ccc(Cl)cc1 | i | i | 115.8* | i | ? | 7.8%
